# From PubChem
# BJeLR lethal: MLPCN primary cell-based screen for lethality selective to Ras in HRASV12 cells. inhibition, % (test concentration not listed). 0.17% of 300,000 active. BJeLR (HRASV12) viability, CellTiter-Glo ATP luminescence, 48 h; in the data active means inhibition above about 50%
# VHR inh abs: VHR1 phosphatase inhibitors, primary screen, biochemical, absorbance, uHTS | Dual specificity protein phosphatase 3 (Homo sapiens), P51452 | recombinant VHR phosphatase, pNPP absorbance | inhibition, % at 13.3 µM | 0.52% of 290,000 active; in the data active means inhibition above about 50%
# Target sequence (P51452 whole entry, looked up): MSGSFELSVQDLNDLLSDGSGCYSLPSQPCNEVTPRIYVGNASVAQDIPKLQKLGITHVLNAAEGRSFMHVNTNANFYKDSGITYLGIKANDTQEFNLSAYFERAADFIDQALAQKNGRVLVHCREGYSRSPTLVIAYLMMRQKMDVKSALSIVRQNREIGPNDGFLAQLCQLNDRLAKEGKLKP
# SARS 3CLpro inh: SARS-CoV 3CLpro protease inhibitors, primary screen, biochemical, quenched FRET; 0.14% of 290,000 active; inhibition, % at 6 µM; recombinant SARS-CoV 3CLpro, quenched FRET peptide cleavage; Replicase polyprotein 1ab (Severe acute respiratory syndrome coronavirus), P0C6X7; in the data active means inhibition above about 12%
# MazF activator: activators of E. coli MazEF toxin-antitoxin RNase, primary screen, biochemical, fluorescence, uHTS; Endoribonuclease toxin MazF (Escherichia coli (strain K12)), P0AE70; FAM/BHQ RNA-DNA oligo cleavage fluorescence, 5 h; AID 504720, 2011; 0.32% of 350,000 active; activation, % at 20 µM; in the data active means activation above about 50%
# Target sequence (P0AE70 whole entry, looked up): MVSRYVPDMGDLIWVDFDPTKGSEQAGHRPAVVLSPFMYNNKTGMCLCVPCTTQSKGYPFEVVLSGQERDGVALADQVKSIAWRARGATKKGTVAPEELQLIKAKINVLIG
# Vc quorum ag: inducers of Vibrio cholerae quorum light production without autoinducers, primary screen, BH1578 luxS cqsA deficient, single point; activation, % at 18.7 µM; V. cholerae BH1578 lux reporter, luminescence, 6 h; 0.16% of 350,000 active; in the data active means activation mostly above about 9.7%, no sharp cut-off
# PfHsp40 rescue: rescue of yeast from PfHsp40 toxicity, primary screen, S. cerevisiae, ATP luminescence. S. cerevisiae expressing PfHsp40, growth rescue. growth rescue, % at 12.5 µM. 0.68% of 340,000 active; in the data active means growth rescue above about 28%, passing the limit was not always enough;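 further: yeast W303a lacking pdr1 and pdr3 grown in galactose medium; growth measured after three days at 30 °C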
# * hit, by the source's call; i = inactive; x = no result given; + = active, no number. This is a sample that favours compounds with a hit; in the whole collection about 1.7% have one here.
SMILES,BJeLR lethal,VHR inh abs,SARS 3CLpro inh,MazF activator,Vc quorum ag,PfHsp40 rescue
CCOC(=O)C1=C(N)N(c2ccccc2Oc2ccccc2)C(=O)C1,3,32,-2,1,-1,0
Cc1ccc(C)c(-c2ccc(=O)n(Cc3cccc(Br)c3)n2)c1,1,53*,-2,-3,-1,3
CCN(C(=O)COC(=O)CCC(=O)c1ccc(C)cc1)c1c(N)n(Cc2ccccc2)c(=O)[nH]c1=O,x,x,x,0,i,1
COc1cc(S(=O)(=O)NC2CCCCC2C)ccc1Cl (configuration not stated),x,-4,5,-2,-1,-2
O=C(NCc1ccco1)c1cccc(-c2cncc3nccn23)c1,x,x,x,x,i,x
CCCCC(=O)NNC(=S)NC(=O)c1ccc(C)cc1,2,22,-1,4,4,95*
COc1ccc(-c2nn(-c3ccccc3)cc2C(=O)N(C)C)cc1,3,53*,-2,-1,1,1
CCCCCCCc1ccc(-c2ccc(O)cc2)nc1,-1,-8,5,-2,0,253*
O=C(Nc1cccc(-c2nc3ccccc3[nH]2)c1)c1cccc(NC(=O)c2ccco2)c1,6,39,-3,66*,3,-2
CC1(C(=O)NS(=O)(=O)c2cccc(Cl)c2)CCN1C(=O)c1ccccc1 (configuration not stated),x,x,x,x,-5,x
CN(C(=O)CSC1=NCCS1)c1ccccc1,-3,52*,2,2,1,0
Cc1cc(C)cc(NC(=O)CCN2CCOCC2)c1,1,4,-2,9,0,-1
Oc1c(Br)cc(Br)cc1CNc1cnc2ccccc2c1,-2,22,7,1,i,1
O=C(c1cccc(Cl)c1)N1CCC(=O)N(C(CO)Cc2ccccc2)CC1 (configuration not stated),0,x,x,10,-1,0
COc1cc2c(cc1OC)C(c1cccc(F)c1)CC(=O)N2 (configuration not stated),-3,51*,-7,2,0,1
COC(=O)c1ccccc1NC(=O)C(=O)NCc1ccncc1,0,56*,0,0,0,-1
CCS(=O)(=O)N1Cc2ccccc2CC1C(=O)N(C)CC(=O)Nc1cccc(F)c1 (configuration not stated),-8,x,x,5,i,0
O=C(N/N=C/c1ccco1)c1ccccc1OCc1ccccc1Cl,28,4,4,-10,2,1
CCc1cccc(N(C(=O)c2csnn2)C(C(=O)NC2CCCCC2)c2cccnc2)c1 (configuration not stated),-11,2,4,-5,0,-1
COc1ccc(OC)c(-c2c3cc(O)c(=O)cc-3oc3cc(O)c(O)cc23)c1,x,8,-2,+,0,287*
COc1ccc(C2C(C(=O)c3ccccc3)N3c4ccccc4C=CC3C2[N+](=O)[O-])cc1 (configuration not stated),x,22,3,63*,0,1
O=Cc1cc2ccccc2nc1SCc1ccc(Cl)cc1,63*,10,-1,1,i,-1
CCOC(=O)c1cc2sccc2n1CC(=O)Nc1ccc(OC)cc1OC,2,-1,0,4,-2,0
O=[N+]([O-])c1cc(Br)c(Nc2ccccc2)c([N+](=O)[O-])c1,60*,16,-2,1,i,67*
O=C(COC(=O)CCC(=O)N1CCOCC1)Nc1ccc(Br)cc1Br,x,x,x,7,-3,-1
SMILES,BJeLR lethal,VHR inh abs,SARS 3CLpro inh,MazF activator,Vc quorum ag,PfHsp40 rescue
O=c1oc2ccccc2c(N2CCCCC2)c1CN1CCCCC1,3,13,3,-2,25*,2
Cc1ccc2c(c1)c1nc3ccccc3nc1n2C,-3,35,-2,222*,7,1
CC1(C)OC(c2ccccc2)=C/C(=C/C=C2C(=O)c3ccccc3C2=O)O1,4,16,-1,-32,0,1
Cc1cc2cc3c(cc2nc1SCC(=O)N1CCCC1)OCCO3,-11,53*,4,11,1,0
CCNC(=O)N(C)c1c(CC)nc2ccc(C(=O)N3CCN(C(C)=O)CC3)cn12,x,x,x,x,-1,x
CCN(c1ccc(OC)cc1)S(=O)(=O)c1nnc(NC(=O)c2ccc(C)cc2)s1,2,-20,-1,0,0,0
COC(=O)C1=C(C)NC(=S)NC1c1ccc(-c2cccc(Cl)c2)o1 (configuration not stated),-9,3,4,-2,i,0
CCNC(=O)C1(C)CCCCN1Cc1ccc(C#N)cc1 (configuration not stated),x,x,x,x,1,x
O=C(CNc1cccc(Cl)c1)c1ccc(Br)cc1,1,51*,2,18,0,-1
Cc1cc(S(=O)(=O)Nc2nc(CN3CCOCC3)nc3sc4c(c23)CCC4)ccc1F,x,x,x,-23,-7,1
CCN(CC)c1ccc2c(cc1=O)[C@@H](NC)CCc1cc(OC)c(OC)c(OC)c1-2,56*,-3,5,-15,-6,-2
Oc1ccc(/C=N/NC(=S)Nc2cccnc2)c(O)c1O,-5,26,-1,60*,0,0
Cc1cc(CNC(=O)COC(=O)c2ccc(Cl)c(N)c2)cc(C)c1O,-3,x,x,3,-1,105*
Clc1ccc(COC(Cn2ccnc2)c2ccc(Cl)cc2Cl)c(Cl)c1 (configuration not stated),1,9,0,-37,i,91*
Cc1ccc(CSc2nc3c(c(N(C)C)n2)CCCC3)cc1,-3,17,-5,3,i,1
COc1ccc(NC(=S)NCc2ccccc2)c(OC)c1,4,-13,-2,4,0,-1
O=C1c2ccccc2C(=O)c2c1ccc(O)c2O,x,x,x,-115,0,17
CC(Oc1ccc(Cl)cc1)C(=O)NNC(=S)NC(=O)c1ccco1 (configuration not stated),11,3,8,7,0,68*
O=c1nc(-c2ccccc2)c2cc(SC(F)F)ccc2[nH]1,7,53*,-2,0,0,7
CCc1ccccc1NC1=NCC(=O)N1C1CCCC1,0,53*,-2,-12,i,0
CNc1ccc(-c2ccccc2CO)cn1,x,x,x,x,1,x
Cc1ccccc1-c1nnc2c3ccccc3c(C)nn12,-3,4,4,12,-1,2
